Drawing on PubChem BioAssay AID1835 (Johns Hopkins Ion Channel Center, 2009), this text covers activity increase over dofetilide control, less the hit threshold for 50 compounds.

Screen size: about 2,400 compounds; about 750 (31%) were called active. The list shows a part of the results. Unmarked numbers belong to inactive results.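 How the source made its calls: active means median signal gain over dofetilide-blocked control wells reaching their mean plus 3 SD, so readout 1 at least 0; inactive means the rest.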

The target of the experiment is Voltage-gated inwardly rectifying potassium channel KCNH2 (Homo sapiens) (UniProt Q12809). Kind of experiment: hERG protection against dofetilide inhibition, confirmation, cell-based, thallium flux, duplicate retest, dofetilide IC70 (AID 1835). The conditions noted are these: hERG cell line, FluxOR thallium flux, dofetilide-blocked; at 10 µM; hits give high values. A general note: Block of hERG is tested as a sign of cardiac risk.
Voltage-gated inwardly rectifying potassium channel KCNH2 (Homo sapiens), sequence (Q12809 whole entry, looked up): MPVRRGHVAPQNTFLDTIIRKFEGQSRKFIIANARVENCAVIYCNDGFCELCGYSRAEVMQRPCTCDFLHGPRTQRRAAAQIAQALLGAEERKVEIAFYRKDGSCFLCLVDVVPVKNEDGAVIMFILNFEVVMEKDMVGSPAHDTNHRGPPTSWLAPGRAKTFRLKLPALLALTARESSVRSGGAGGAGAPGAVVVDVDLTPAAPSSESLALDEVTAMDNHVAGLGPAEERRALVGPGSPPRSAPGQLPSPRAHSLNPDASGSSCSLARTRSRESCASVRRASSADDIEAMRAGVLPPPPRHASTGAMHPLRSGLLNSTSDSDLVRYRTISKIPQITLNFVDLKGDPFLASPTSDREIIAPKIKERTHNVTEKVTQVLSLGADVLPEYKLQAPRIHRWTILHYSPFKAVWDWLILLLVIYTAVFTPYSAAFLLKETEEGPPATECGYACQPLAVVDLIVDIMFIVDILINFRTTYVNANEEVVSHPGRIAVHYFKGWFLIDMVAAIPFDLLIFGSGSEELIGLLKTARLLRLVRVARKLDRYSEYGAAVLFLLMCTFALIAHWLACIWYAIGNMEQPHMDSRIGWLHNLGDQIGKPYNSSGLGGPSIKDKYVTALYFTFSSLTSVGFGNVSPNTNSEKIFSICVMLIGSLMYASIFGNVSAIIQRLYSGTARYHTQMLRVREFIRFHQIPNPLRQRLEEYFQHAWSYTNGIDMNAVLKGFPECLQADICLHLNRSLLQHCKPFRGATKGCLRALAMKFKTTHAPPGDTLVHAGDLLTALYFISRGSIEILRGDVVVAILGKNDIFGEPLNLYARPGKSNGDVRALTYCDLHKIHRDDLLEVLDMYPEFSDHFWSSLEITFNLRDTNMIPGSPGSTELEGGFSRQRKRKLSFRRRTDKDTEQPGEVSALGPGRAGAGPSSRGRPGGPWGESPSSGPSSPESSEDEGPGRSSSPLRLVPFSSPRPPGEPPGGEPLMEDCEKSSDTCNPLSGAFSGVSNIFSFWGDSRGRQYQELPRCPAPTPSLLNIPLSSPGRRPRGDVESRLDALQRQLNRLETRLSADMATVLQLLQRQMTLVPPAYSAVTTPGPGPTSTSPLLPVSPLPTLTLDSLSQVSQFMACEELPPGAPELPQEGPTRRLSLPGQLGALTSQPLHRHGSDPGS
As to `COc1cc(OC)cc(-c2nc3ccccc3c(=O)n2OC(=O)c2ccc(Br)cc2)c1`, the activity increase over dofetilide control, less the hit threshold was -26%.

As for `O=C(O)Cc1cc(I)c(Oc2ccc(O)c(I)c2)c(I)c1`, the activity increase over dofetilide control, less the hit threshold is 18% (active).

For `CCOC(=S)NC(=O)c1sc2ccccc2c1Cl`, the activity increase over dofetilide control, less the hit threshold was 40% (active).

For `CCOc1cc(NC(=S)N2CCC(C(N)=O)CC2)c(C(=O)OC)cc1OCC`, the activity increase over dofetilide control, less the hit threshold was -4%.

Take `Cc1ccc(Nc2cc(C)nn2-c2nc(C)cc(=O)[nH]2)cc1`: the activity increase over dofetilide control, less the hit threshold was 40% (active).

With `S=C(NCc1ccccc1)NCc1ccccc1Cl`, the activity increase over dofetilide control, less the hit threshold was -9%.

Take `CCCN(C(=O)c1ccco1)c1nnc(-c2ccncc2)s1`: the activity increase over dofetilide control, less the hit threshold was 5% (active).

Regarding `Cc1ccc(C)c(NC(=S)NC(=O)c2cncc(Br)c2)c1`, the activity increase over dofetilide control, less the hit threshold was 6% (active).

In the case of `FC(F)(F)c1cnc2c(c1)[nH]c(=S)n2-c1ccc(Cl)cc1`, the activity increase over dofetilide control, less the hit threshold is 21% (active).

Take `CCC1(c2ccccc2)NC(=S)N(c2ccc(C)c(C)c2)N1` (stereo not given): the activity increase over dofetilide control, less the hit threshold is 86% (active).

Take `COc1ccccc1Cn1c(=S)[nH]c2ccc(Br)cc2c1=O`: the activity increase over dofetilide control, less the hit threshold is 6% (active).

Take `Cc1ccc2nsnc2c1S(=O)(=O)Nc1cccc2nsnc12`: the activity increase over dofetilide control, less the hit threshold is 8% (active).

As to `COc1ccccc1NC(=S)NC(=O)c1ccc(-c2ccc(Cl)cc2)o1`, the activity increase over dofetilide control, less the hit threshold is 8% (active).

As to `CCC(=O)Nc1cc(=O)[nH]c2ncnn12`, the activity increase over dofetilide control, less the hit threshold is -24%.

In the case of `C=C(C)CSc1nnc2[nH]c(=O)cc(N)n12`, the activity increase over dofetilide control, less the hit threshold is -19%.

For the compound `Nc1nc2c(s1)CCc1c-2cnn1-c1ccccc1`, the activity increase over dofetilide control, less the hit threshold was -46%.

In the case of `CSc1nc2ccc(S(=O)(=O)N3CCc4ccccc43)cc2s1`, the activity increase over dofetilide control, less the hit threshold was 0%.

In the case of `Cn1c(=O)c(-c2cc(=O)[nH][nH]2)c(O)c2ccccc21`, the activity increase over dofetilide control, less the hit threshold was 2% (active).

For `O=C(NC(=S)Nc1ccccc1N1CCCC1)c1cccs1`, the activity increase over dofetilide control, less the hit threshold is 0%.

For `CCSc1nnc(NC(=O)CC(C)C)s1`, the activity increase over dofetilide control, less the hit threshold was 3% (active).

Consider `CC(=O)C1C(=O)c2c(cccc2[N+](=O)[O-])C1=Nc1ccccc1C` (stereo not given), for which the activity increase over dofetilide control, less the hit threshold was -20%.

Regarding `Cc1cc(OCc2ccc(C(=O)Nc3ccc(C(=O)O)cc3)o2)ccc1Cl`, the activity increase over dofetilide control, less the hit threshold is -22%.

For the compound `CC(NC(=O)C1CCN(S(=O)(=O)c2cccc3cccnc23)CC1)c1ccccc1` (stereo not given), the activity increase over dofetilide control, less the hit threshold was -15%.

In the case of `O=C(NC(=S)Nc1ccccc1)c1cncc(C#Cc2ccccc2)c1`, the activity increase over dofetilide control, less the hit threshold was -8%.

Regarding `CC(C)CC1C(C#N)=C(N)Oc2n[nH]c(-c3cccs3)c21` (stereo not given), the activity increase over dofetilide control, less the hit threshold was -16%.

Take `O=C(/C=C/c1ccccc1)Nc1ccc(S(=O)(=O)N2CCOCC2)cc1`: the activity increase over dofetilide control, less the hit threshold was -10%.

`COc1cc(C2NC(=O)NC(O)(C(F)(F)F)C2C(C)=O)cc(OC)c1OC` (stereo not given): the activity increase over dofetilide control, less the hit threshold was -17%.

Regarding `N#Cc1c(N)c(C(=O)c2ccccc2)n2ccccc12`, the activity increase over dofetilide control, less the hit threshold is -2%.

On to `CN(NC1OC(=O)c2ccccc21)c1ccccc1[N+](=O)[O-]` (stereo not given), for which the activity increase over dofetilide control, less the hit threshold was -4%.

For `COCCNC(=O)CN(C(=O)c1ccc(N2CCCC2)nc1)c1ccccc1`, the activity increase over dofetilide control, less the hit threshold is -15%.

For the compound `CC1=NNC(=O)C1CC(=O)N/N=C/C=C/c1ccccc1` (stereo not given), the activity increase over dofetilide control, less the hit threshold was -18%.

`Cc1ccccc1OC(=O)n1c(=S)oc2cc(Cl)ccc21`: the activity increase over dofetilide control, less the hit threshold was -1%.

`Cc1ccc(C(=O)NC(=S)N(C)C2CCCCC2)cc1Br`: the activity increase over dofetilide control, less the hit threshold is -5%.

In the case of `COc1ccc(C(=O)NNC(=O)C(=O)Nc2ccc(C)c(Cl)c2)cc1`, the activity increase over dofetilide control, less the hit threshold is 86% (active).

Turning to `CCN(CCCn1c(=S)[nH]c2ncccc2c1=O)c1ccccc1`, the activity increase over dofetilide control, less the hit threshold was -2%.

Regarding `O=C(NC(=S)Nc1nc(-c2ccc(Br)cc2)cs1)c1ccco1`, the activity increase over dofetilide control, less the hit threshold was 10% (active).

In the case of `COc1ccc(N(C(=O)c2ccco2)S(=O)(=O)c2cccs2)cc1`, the activity increase over dofetilide control, less the hit threshold was -6%.

For the compound `CO/N=C(\CCC(=O)O)c1cccs1`, the activity increase over dofetilide control, less the hit threshold was -20%.

As to `CCCCOC(=O)Cn1c2ccc(OC)cc2c2nc3ccccc3nc21`, the activity increase over dofetilide control, less the hit threshold was -28%.

On to `Nc1nonc1C(=O)N1CCCC1`, for which the activity increase over dofetilide control, less the hit threshold is -9%.

On to `COc1ccc(CCNC(=O)C(=O)Nc2ccc3c(c2)OCO3)cc1OC`, for which the activity increase over dofetilide control, less the hit threshold was -22%.

Take `Cc1cc(C)c(S(=O)(=O)NCc2ccccn2)c(C)c1`: the activity increase over dofetilide control, less the hit threshold is -6%.

Consider `CCOC(=O)C1CCN(C(=O)COC(=O)c2nn(C)c(=O)c3ccccc23)CC1`, for which the activity increase over dofetilide control, less the hit threshold is -23%.

For the compound `CCOC(=O)/C=C/c1ccc2c(c1)S(=O)(=O)N(c1cccc(OC)c1)[C@H]2CC(=O)OCC`, the activity increase over dofetilide control, less the hit threshold was -20%.

Turning to `CN(C)C(=O)c1ccc(NC(=O)c2cncc(Br)c2)cc1`, the activity increase over dofetilide control, less the hit threshold was -12%.

On to `Cc1[nH]cnc1CSCCN`, for which the activity increase over dofetilide control, less the hit threshold was -2%.

Take `Cc1ccc(-n2ncc3c(SCC(=O)NNC(=O)c4ccco4)ncnc32)cc1`: the activity increase over dofetilide control, less the hit threshold is -4%.

Take `O=C(N/N=C/c1cc(Cl)ccc1O)c1ccccc1Br`: the activity increase over dofetilide control, less the hit threshold was -3%.

Turning to `O=Cc1cc(-c2ccccc2)[nH]c1-c1ccccc1`, the activity increase over dofetilide control, less the hit threshold was -19%.

Consider `O=c1cc(O)c2ccccc2n1Cc1ccccc1Cl`, for which the activity increase over dofetilide control, less the hit threshold was -8%.
